Source: PubChem BioAssay (National Center for Advancing Translational Sciences (NCATS))
A selection: hits, their analogues and other compounds. The true share with any hit is near 17%.
TGFb SMAD3 inh: blocks TGF-b signaling; HepG2 CAGA-GFP TGF-b/SMAD3 reporter, GFP fluorescence, 18 h; TGF-beta stimulated, 500 pg/mL final; Potency, µM (highest dose often 46.1 µM), usual class: inhibitors; 410,000 compounds, 1.2% hits; further: nearly all actives have a fitted effect of over 65% in size
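TGF-beta reporter screen: HEPG2 CAGA-GFP, 1% FBS, 500 pg/mL TGF-beta final, 18 h; per-cell GFP summed per well; curves fitted and categorized by class.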
DT40 TDP1 no CPT: qHTS for Inhibitors of human tyrosyl-DNA phosphodiesterase 1 (TDP1): qHTS in cells in absence of CPT | 420,000 compounds, 15% hits | Potency, µM (series often up to 46.2 µM), hits mostly inhibitors | DT40 Tdp1-/- hTDP1 cells, no CPT, ATP luminescence, 48 h | AID 686978, 2013; further: nearly all actives have a fitted effect of over 55% in size
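A cellular qHTS used chicken DT40 cells lacking endogenous Tdp1 but carrying stably transfected human TDP1. Compounds were applied without camptothecin, and cell growth kinetics were judged by ATP-dependent luminescence after ≥48 hr.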
HepG2 tox: HepG2 cytotoxicity, counter-screen for TGF-b inhibitors | HepG2 CAGA-GFP viability, ATP luminescence, 18 h | Potency, µM (top dose mostly 46.1 µM), hits mostly cytotoxic | 410,000 compounds, 0.76% hits
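HepG2 CAGA-GFP cells (1000/well, DMEM with 1% FBS) received compound, then TGF-beta at 500 pg/mL final, and were incubated 18 hours at 37 degrees C. Viability was read by CellTiter-Glo luminescence. Media-only wells were set as complete cell-killing and DMSO as no toxicity.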
HT1080 IDH1KD tx: kills HT-1080 cells with IDH1 knockdown; HT-1080 IDH1 knockdown viability, ATP luminescence, 48 h; Potency, µM (top dose mostly 46.1 µM), hits mostly cytotoxic; 360,000 compounds, 2% hits; AID 686971
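Luminescent ATP read-out (CellTiter-Glo, 10 min at room temperature) after 48 h compound exposure at 37 °C gave viability of IDH1-knockdown HT-1080 cells. Activity was normalised to DMSO and cell-free wells, then fitted as concentration-response curves.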
DT40 TDP1 CPT: DT40-hTDP1 cell growth loss with CPT; 420,000 compounds, 12% hits; chicken DT40 Tdp1-/-;hTDP1 cells + 20 nM CPT, ATP luminescence, 48 h; Potency, µM (doses to about 46.2 µM), usual class: inhibitors; further: nearly all actives have a fitted effect of over 55% in size
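Chicken DT40 Tdp1-/- cells stably complemented with human TDP1 were seeded at 400 cells/well in medium containing 20 nM camptothecin, exposed to pin-transferred compounds, and grown at 37 °C for at least 48 hr. Viability was read as ATP luminescence.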
HT1080-NT tox: kills 2HG-producing HT-1080-NT fibrosarcoma cells | HT-1080-NT fibrosarcoma viability, CellTiter-Glo ATP luminescence, 48 h | Potency, µM (series often up to 46.1 µM), actives largely listed as cytotoxic | 360,000 compounds, 1.6% hits;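 further: NT is the 2HG producing partner of a matched IDH1 knockdown line; nearly all actives have a fitted effect of over 55% in size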
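750 cells/well, RPMI + 5% FBS; 2 h settle, compound pin-transfer, 48 h at 37 degrees C. CellTiter-Glo 10 min RT, luminescence. Normalized to DMSO and media-only wells.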
A number is an active result; - = inactive; ? = inconclusive; . = no result shown. The call rests on the fitted dose curve; in most records, active means well fitted curve in the direction sought with a large enough effect; inconclusive means small, poorly fitted or top-dose-only effect, or another doubt; inactive means no such curve, though single readings can be large; an effect the other way counts as inactive or inconclusive.

SMILES | TGFb SMAD3 inh | DT40 TDP1 no CPT | HepG2 tox | HT1080 IDH1KD tx | DT40 TDP1 CPT | HT1080-NT tox
O=S(=O)(Nc1ccc(-c2ccc(N3CCCCCC3)nn2)cc1)c1ccc(C(F)(F)F)cc1 | - | ? | - | . | 12µM | .
CN(C(=O)c1cnn(-c2ncc3c(n2)-c2ccccc2CCC3)c1C1CC1)C1CCOC1 (configuration not stated) | . | - | . | . | - | .
COCCCNC(=O)c1ccc(Cn2c(=O)c3ccccc3n(Cc3ccccc3C)c2=O)cc1 | - | ? | - | 16µM | ? | ?
CC(=O)N1CCC(N(Cc2ccc(C)o2)C(=O)Nc2ccc(C)cc2)CC1 | - | - | - | . | - | .
CC(C)(C)c1cc(NC(=O)C2(C)CCN2C(=O)C2(c3ccccc3)CCCC2)no1 (configuration not stated) | - | 14.6µM | - | - | 14.6µM | -
CC(C)[C@H](NC(=O)C1CCC(CNC(=O)[C@@H]2CCCN2C(=O)OC(C)(C)C)CC1)C(=O)O (some centres not stated) | - | - | - | - | - | -
CCc1nnc(NC(=O)CN2CCCC(C)C2)s1 (configuration not stated) | - | - | - | - | - | -
CCCOCCOC(=O)c1[nH]c2c(c1C)C(=O)CC(c1cc(OC)ccc1OC)C2 (configuration not stated) | - | 5.8µM | - | 4.1µM | 5.2µM | 5.8µM
COc1ccc(Cl)cc1CC1(C)C(=O)Nc2ccc(-c3ccccc3OC)cc21 (configuration not stated) | ? | 11.6µM | - | ? | 20.6µM | ?
Brc1ccc(-c2nc3ncccn3c2NC2CCCCC2)o1 | - | ? | - | - | 16µM | -
COc1ccccc1-c1cnc(C(O)c2ccc(Cl)cc2C)[nH]1 (configuration not stated) | - | 18µM | - | ? | ? | -
O=C(O)CCCn1cc(NC(=O)c2cc(F)c(F)cc2Cl)cn1 | - | 23µM | - | - | ? | -
CCOc1cc(C2C(C(=O)OC)=C(C)NC3=C2C(=O)c2ccccc23)ccc1OC (configuration not stated) | - | 21µM | - | . | ? | .
Cc1cc(C)c(S(=O)(=O)NCC(=O)NCc2ccco2)c(C)c1 | - | - | - | - | - | -
Nc1ccccc1OCCOc1ccccc1N | - | - | - | - | - | -
COc1ccc(C2CC(c3cccs3)=NN2S(C)(=O)=O)cc1 (configuration not stated) | - | - | - | - | - | -
Cc1ccc(-c2nc(NCCN(C)C)c3ccccc3n2)cc1 | ? | ? | - | 21µM | - | ?
CCOC(=O)c1cc(S(=O)(=O)N2CCN(C3CCCCC3)CC2)cn1C | - | - | - | - | - | -
CC(C)CCn1c(=O)c2ccccc2c2ccccc2c1=O | - | ? | - | - | - | -
O=C(NCC(=O)N1CCN(C/C=C/c2ccccc2)CC1)c1ccc(OC(F)F)cc1 | - | 15µM | - | - | ? | -
Cn1c2c(c(=O)n(C)c1=O)C(C(F)(F)F)(C(F)(F)F)N=C(CCC1CCCCC1)N2 | ? | 3.7µM | - | ? | 2.6µM | ?
C=CCNC(=S)N/N=C(\C)c1cc(OC)c(OC)c(OC)c1 | ? | 2.91µM | - | - | 4.11µM | -
C=C(C)C1CC=C(C)CC1 (configuration not stated) | . | - | . | . | - | .
Cc1oc(-c2ccc(Cl)cc2)nc1CN1CCC(C(=O)NCc2cccnc2)CC1 | - | ? | - | - | - | -
Cc1ccc2nc3c(cc(C#N)c(=O)n3-c3nnc(SCc4ccccc4)s3)c(=O)n2c1 | - | - | - | . | - | .
SMILES | TGFb SMAD3 inh | DT40 TDP1 no CPT | HepG2 tox | HT1080 IDH1KD tx | DT40 TDP1 CPT | HT1080-NT tox
Cc1nc(C)c(CCNS(=O)(=O)c2ccc(C)c(C)c2)s1 | - | . | - | . | . | .
O=C(O)Cn1nncc1-c1ccc(C(F)(F)F)cc1 | - | - | - | - | - | -
Cc1ccc(-c2c(C#N)c(N)n(-c3ccc(Cl)cc3)c(=O)c2C#N)cc1 | - | - | - | - | - | -
CCN(CC)S(=O)(=O)c1cc(NC(=O)CN2C(=O)NC3(CCCc4ccccc43)C2=O)ccc1C (configuration not stated) | - | ? | - | - | 23µM | -
COc1ccccc1-c1ccc2c(c1)C(C)(Cc1ccc(Cl)cc1)C(=O)N2 (configuration not stated) | - | - | - | - | - | -
COc1ccc(C(=O)Nc2ccccc2C(=O)N/N=C/c2ccco2)cc1 | - | ? | - | ? | - | 9.2µM
C(#CCN1CCCC1)CC(c1ccccc1)c1ccccc1 | ? | 16µM | - | ? | ? | ?
C[C@H]1CN=C(N(C)C)N1CCCC1CCCC1 | - | 12µM | - | - | 16µM | -
